# Assay outcomes deposited in PubChem BioAssay by The Scripps Research Institute Molecular Screening Center.
# hgDAF12 agonist: H. glycines DAF-12 receptor agonists, primary screen, cell-based, luminescence, HEK293, GAL4 fusion, UAS-luciferase | activation, % at 6.8 µM | 370,000 tested, 1.8% active | Nuclear hormone receptor DAF-12 (Heterodera glycines), GAL4 fusion | AID 687014, 2013 | HEK293 GAL4-hgDAF12 UAS-luciferase reporter, agonist luminescence; normalized to butyrate control;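 active means activation above a cutoff set at the mean of all screened compounds plus 3 SD, cut at about 10% in these data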
# ssDAF-12 act: S. stercoralis DAF-12 nuclear receptor activators, primary screen, cell-based, luminescence, HEK293, GRIP1 co-expression, lit1-tk-luc. HEK293 ssDAF-12/GRIP1 lit1-tk-luc reporter; % of 3 µM dafachronic acid response. AID 652126, 2013. activation, % at 6.8 µM. 370,000 tested, 1% active. Nuclear hormone receptor DAF-12 (Strongyloides stercoralis);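 active means activation above the mean over all tested compounds plus 3 SD, cut at about 0.9% in these data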
# SMARCA2 act: SMARCA2 (BRM) function activators, primary screen, cell-based, luminescence, high throughput; activation, % at 9.1 µM; AID 652017, 2013; MG213 cells, MMTV-luciferase reporter, dexamethasone, overnight; 370,000 tested, 1% active; in the data active means activation above about 7.8%
# DAX1 inh-1: DAX1 (NR0B1) inhibitors, primary screen, cell-based, HEK293, Gal4-DAX1, luciferase luminescence | Nuclear receptor subfamily 0 group B member 1 (Homo sapiens), P51843 | HEK293 Gal4-DAX1 luciferase reporter | inhibition, % at 6.75 µM | 340,000 tested, 0.99% active | AID 504766, 2011;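 active means inhibition above the mean over all tested compounds plus 3 SD, cut at about 4.2% in these data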;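 further: inhibition shows as a rise in luminescence from relieved DAX1 repression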
# hcDAF12 agonist: H. contortus DAF-12 nuclear receptor activators, primary screen, cell-based, luminescence, HEK293, lit1-tk-luc reporter; HEK293 hcDAF-12 lit1-tk-luc reporter; 0% DMSO, 100% Δ7-dafachronic acid; activation, % at 6.8 µM; 370,000 tested, 1.4% active;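 active means activation above the mean of all tested compounds plus 3 SD, cut at about 5.5% in these data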
# DAX1 inh-2: DAX1 (NR0B1) inhibitors on StAR promoter, primary screen, cell-based, luminescence, SF-1 (NR5A1), full-length DAX-1; HEK293T StAR-luciferase reporter, SF-1/DAX-1 repression relief; inhibition, % at 6.8 µM; 370,000 tested, 1.1% active; AID 652010, 2013;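 active means inhibition above the mean over all tested compounds plus 3 SD, cut at about 3.6% in these data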;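 further: higher inhibition means more luminescence from relief of DAX-1 repression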
# DAX1 inh confirm: DAX1 (NR0B1) inhibitors relieving SF-1 repression, confirmation, cell-based, luminescence, HEK293T, full-length DAX-1, SF-1 activated StAR promoter; shares compounds with DAX1 inh-2; HEK293T StAR-promoter luciferase reporter, SF-1/DAX-1 repression; inhibition, % at 6.8 µM; 2,400 tested, 87% active; AID 652134, 2013;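 active means inhibition above the average of every tested compound plus 3 SD, cut at about 3.8% in these data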
# Target sequence (P51843 whole entry, looked up): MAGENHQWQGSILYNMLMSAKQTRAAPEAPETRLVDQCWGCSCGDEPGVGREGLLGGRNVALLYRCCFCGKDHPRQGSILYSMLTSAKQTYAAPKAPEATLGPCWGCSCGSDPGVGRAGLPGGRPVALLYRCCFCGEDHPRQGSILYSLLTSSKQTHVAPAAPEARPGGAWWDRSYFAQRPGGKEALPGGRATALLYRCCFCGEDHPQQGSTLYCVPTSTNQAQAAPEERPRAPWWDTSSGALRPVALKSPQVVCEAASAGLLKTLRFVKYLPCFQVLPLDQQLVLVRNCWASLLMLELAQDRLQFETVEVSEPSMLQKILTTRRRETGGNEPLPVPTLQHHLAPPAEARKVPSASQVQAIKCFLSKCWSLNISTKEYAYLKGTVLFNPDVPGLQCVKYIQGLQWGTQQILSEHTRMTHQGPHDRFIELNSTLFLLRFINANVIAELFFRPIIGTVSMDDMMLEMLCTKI
# SF1 AF2mut Luc: StAR reporter signal changes without DAX1, counter-screen for DAX1 inhibitor project, cell-based, luminescence, AF-2 mutant SF-1, transactivation; shares compounds with DAX1 inh-2; HEK293 StAR-luciferase, SF-1 AF2 mutant; inhibition, % at 6.8 µM; 2,400 tested, 78% active;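 active means inhibition above the mean of all tested compounds plus 3 SD, cut at about 3% in these data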
# A number is an active result; - = inactive; . = not tested or not shown. Compounds with a hit are over-represented: about 4.8% of the library has one in this group of screens.
SMILES,hgDAF12 agonist,ssDAF-12 act,SMARCA2 act,DAX1 inh-1,hcDAF12 agonist,DAX1 inh-2,DAX1 inh confirm,SF1 AF2mut Luc
CC(C)N=C1NN=C(c2ccc(F)cc2)CS1,13,-,-,-,-,5.9,11,6.0
CCOc1c(Cl)cc(C(=O)Nc2cccc(C(=O)O)c2)cc1Cl,-,-,-,-,-,7.6,6.5,4.6
COc1ccc(Cn2cc(CN3[C@H](C)COc4cc(Br)ccc4S3(=O)=O)nn2)cc1,-,-,-,.,-,-,.,.
COc1ccc(/C=N/Nc2nncc3ccccc23)cc1,17,1.9,8.5,-,11,6.4,14,-
CCOc1ccc(N(CC(=O)Nc2c(C)n(C)n(-c3ccccc3)c2=O)S(=O)(=O)c2cccc3cccnc23)cc1,-,-,-,.,-,-,.,.
C/C(=N\NC(=O)c1ccc(Br)cc1)c1cccnc1,-,-,-,-,-,-,.,.
O=C(Nc1nccs1)c1ccc(N2CCOCC2)c([N+](=O)[O-])c1,-,-,-,-,-,7.0,8.4,5.4
CCOC(=O)c1cnc(SC)nc1N,-,-,-,-,-,-,.,.
CN[C@H]1CCc2cc(OC)c(OC)c(OC)c2-c2ccc(OC)c(=O)cc21,-,-,-,-,-,6.8,19,-
Cc1ccc(S(=O)(=O)Nc2cccc(-c3ccc(N4CCCCCC4)nn3)c2)cc1,-,-,-,-,-,4.9,7.5,4.2
C=CCOc1c(Br)cc(/C=N/Nc2ccc(C(=O)O)cc2)cc1OCC,12,-,-,-,-,7.3,13,8.7
Nc1ccc(C(=O)OCc2nc3ccccc3s2)cc1,-,-,-,-,-,-,.,.
CCCCNC(=O)C1CCCN1C(=O)Nc1ccc(Cl)cc1 (stereo not drawn),-,-,-,.,-,-,.,.
Cc1ccc(O)c(-c2cc(-c3cccc(Br)c3)n[nH]2)c1,-,-,-,-,-,-,.,.
CCOc1ccc(NS(=O)(=O)c2ccc(C(=O)NCC3(N4CCCCC4)CCCCC3)cc2)cc1,-,-,-,-,-,4.5,11.4,3.5
CCOc1ccc(C(=O)Nc2ccc3nc(N4CCN(CC)CC4)cc(C)c3c2)cc1,-,-,-,-,-,-,.,.
O=C(Nc1ccc(F)c(Cl)c1)N1CCCCCC1,-,-,-,-,-,4.7,5.2,5.8
CCn1ccc(C(=O)Nc2ccc(Cl)cn2)n1,-,-,-,-,-,4.2,.,.
O=C(NC(=O)c1ccccc1)Nc1ccccc1,12,1.3,-,-,6.2,-,.,.
N/C(=N\OC(=O)c1ccco1)c1ccc(Br)cc1,-,-,-,-,-,4.7,7.2,4.4
COC(=O)[C@@]12CCCCC3=C1N(CCC3)C(=O)[C@H]2CC(=O)NCCC(C)C,-,-,-,.,-,-,.,.
Cc1ccc(NC(=O)c2ccco2)nc1,12,-,-,-,-,8.0,8.7,6.8
CCOC(=O)N1N=C(c2ccccc2)CC1(O)C(F)(F)F (stereo not drawn),-,-,-,-,-,-,.,.
Cc1ccc(OCc2cc(C(=O)N3CC4C[C@@H]5CC3C[C@H](C4)C5)no2)cc1C,11.0,-,-,-,-,5.2,-,3.6
CN(C(=O)c1cccc(NC(=O)Cc2ccc(NC(=O)C3CCN(C(=O)C4CC4)CC3)cc2)c1)C1CCC1,-,-,-,-,-,5.0,-,-
SMILES,hgDAF12 agonist,ssDAF-12 act,SMARCA2 act,DAX1 inh-1,hcDAF12 agonist,DAX1 inh-2,DAX1 inh confirm,SF1 AF2mut Luc
CC(C)(C)c1nnc(NC(=O)COc2ccc3c(c2)OCO3)s1,-,-,-,-,-,7.9,9.1,7.2
S=C(Nc1ccccc1)Nc1ccc2cn[nH]c2c1,-,-,-,-,-,-,.,.
Cc1ccc(C(=O)Nc2nc(-c3cccnc3)cs2)o1,-,-,-,-,-,-,.,.
O=C(CSc1nnc(-c2ccccn2)o1)Nc1ccccc1F,12.4,-,-,-,-,14.2,14.6,6.3
NC(=NCc1ccccc1)NC(=O)OCc1ccccc1,-,-,-,.,-,-,.,.
N#Cc1cc2c(nc1SCC(N)=O)CCCCC2,-,-,-,-,-,4.8,7.3,4.5
O=C(Nc1ccc2oc(-c3ccccc3Cl)nc2c1)c1ncn[nH]1,-,-,-,-,5.8,6.7,14,7.9
CCN(CC)c1ccc(C2NC(=O)c3ccccc3N2)cc1 (stereo not drawn),-,1.1,-,-,7.9,7.4,-,-
O=C(c1cc(COc2ccc(F)cc2Cl)on1)N1CC2C[C@@H]3CC1C[C@H](C2)C3,12.9,-,-,-,-,5.7,5.8,-
COc1cccc(NC(=O)N2CCc3ccccc3C2)c1,-,-,-,-,-,6.1,8.4,7.1
O=C(NCCCN1CCCC1=O)C(=O)Nc1cccc(F)c1,-,-,-,-,-,5.9,7.5,5.3
O=c1oc(Nc2ccccc2Cl)nc2ccccc12,10.7,-,-,-,-,4.8,10.1,3.8
Cc1ccccc1NC(=O)Nc1ccc2c(c1)CCC2,-,-,-,-,-,5.0,11,5.5
CC(=O)Nc1ccc(C(=O)NCC2(N3CCCCC3)CCCCC2)cc1,-,-,-,-,-,4.6,5.3,3.0
Nc1c(C(=O)Nc2ccc3c(c2)OCCO3)nnn1Cc1ccc(Cl)cc1,12,-,-,-,-,8.7,7.7,5.2
CCOC(=O)CSC1=C(C#N)C(c2ccc(C)o2)CC(=O)N1 (stereo not drawn),-,-,-,-,-,5.6,17,-
C=CCCC1CN(Cc2ccc(OC)cc2)S(=O)(=O)c2c(cccc2N2CCCCC2)O1 (stereo not drawn),-,-,-,.,-,-,.,.
COc1ccc(CN(C)C(=O)[C@H]2O[C@@H](n3ccc(=O)[nH]c3=O)[C@H](O)[C@@H]2O)cc1OC,-,-,-,.,-,4.7,-,-
CC(C)(C)c1ccc(C(=O)NC(=S)N2CCOCC2)cc1,13,-,-,-,-,7.0,8.8,3.4
